Structures can show the parent of a compound that is named as a salt.
What was measured:
Assay in all cases: growth AUC normalised to DMSO control (median) (fraction of control); higher = less growth inhibition, active = hit call of the paper
Settings in all cases: 20 µM;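 active = normalised median growth AUC below 0.1 of DMSO control; inactive = AUC 0.1 or higher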
[1] = test system: P. vulgatus RND KO
Summary of the method: (§1)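 Area under the growth curve, calculated by the trapezoidal rule up to entry into stationary phase, was normalised to vehicle wells on the same plate. Strains had been passaged twice overnight without oxygen and then grown in mGAM in 96-well plates from OD578 0.01, each with an approved-drug library compound at 20 μM in 1% DMSO. OD578 was read hourly over 24 h in an anaerobic incubator, and the median of three biological replicates is given.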

[2] = test system: P. vulgatus WT
Summary of the method: as §1

[3] = test system: S. enterica typhimurium WT
Summary of the method: as §1

[4] = test system: S. enterica typhimurium tolC KO
Summary of the method: as §1

Measured: growth AUC normalised to DMSO control
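Note: active when median AUC fell below 0.1.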

CCOC(=O)c1c(N)sc2c1CCN(Cc1ccccc1)C2 [Tinoridine hydrochloride]
inactive: [1] 0.91 | [2] 0.852 | [3] 0.989 | [4] 0.969

Oc1cc(O)c2c(c1)O[C@H](c1ccc(O)c(O)c1)[C@@H](O)C2 [Cianidanol]
inactive: [1] 1 | [2] 1.01 | [3] 1.01 | [4] 0.994

N=C(N)Nc1ccc(C(=O)Oc2ccc3cc(C(=N)N)ccc3c2)cc1 [Nafamostat Mesylate]
inactive: [1] 1.11 | [2] 1.03 | [3] 0.997 | [4] 0.999

CS(=O)(=O)CCNCc1ccc(-c2ccc3ncnc(Nc4ccc(OCc5cccc(F)c5)c(Cl)c4)c3c2)o1 [Lapatinib]
inactive: [1] 1.03 | [2] 1.03 | [3] 1 | [4] 0.99

N[C@@H](C(=O)N[C@@H]1C(=O)N2C(C(=O)O)=C(Cl)CC[C@H]12)c1ccccc1 [Loracarbef]
active: [1] 0.00871 | [2] 0.00996 | [3] 0.018 | [4] 0.0264

CC(C)c1nc(CN(C)C(=O)N[C@H](C(=O)N[C@@H](Cc2ccccc2)C[C@H](O)[C@H](Cc2ccccc2)NC(=O)OCc2cncs2)C(C)C)cs1 [Ritonavir]
inactive: [1] 1.04 | [2] 1.04 | [3] 0.998 | [4] 0.97

CC(=O)Nc1ccc(CC(=O)O)cc1 [Actarit]
inactive: [1] 0.953 | [2] 1.01 | [3] 1 | [4] 0.991

CC(=O)Nc1ccc(OC(=O)c2ccccc2O)cc1 [Acetaminosalol]
inactive: [1] 0.959 | [2] 0.964 | [3] 1 | [4] 0.937

COC(=O)N/N=C/c1c[n+]([O-])c2ccccc2[n+]1[O-] [Carbadox]
inactive: [3] 0.558 | [4] 0.591
active: [1] 0.0197 | [2] 0.0112

CC(C)[C@H]1CC[C@H](C(=O)N[C@H](Cc2ccccc2)C(=O)O)CC1 [Nateglinide]
inactive: [1] 0.977 | [2] 0.999 | [3] 0.994 | [4] 0.968

O=P(O)(O)C(O)(Cc1cccnc1)P(=O)(O)O [Risedronic acid monohydrate]
inactive: [1] 0.976 | [2] 0.999 | [3] 1.01 | [4] 1

C=CC[C@@H]1/C=C(\C)C[C@H](C)C[C@H](OC)[C@H]2O[C@@](O)(C(=O)C(=O)N3CCCC[C@H]3C(=O)O[C@H](/C(C)=C/[C@@H]3CC[C@@H](O)[C@H](OC)C3)[C@H](C)[C@@H](O)CC1=O)[C@H](C)C[C@@H]2OC [Tacrolimus Monohydrate]
inactive: [1] 1 | [2] 1.03 | [3] 0.998 | [4] 1.04

CCN(CC)CCOCCOC(=O)C(CC)(CC)c1ccccc1 [Oxeladin citrate]
inactive: [1] 1 | [2] 0.98 | [3] 0.995 | [4] 0.973

COc1ccc2c(c1)c(CC(=O)OC/C=C(\C)CC/C=C(\C)CCC=C(C)C)c(C)n2C(=O)c1ccc(Cl)cc1 [Indometacin farnesil]
inactive: [1] 1 | [2] 0.988 | [3] 0.996 | [4] 1.01

CCOC(=O)[C@H](CCc1ccccc1)N[C@@H](C)C(=O)N1[C@H](C(=O)O)C[C@H]2CCCC[C@@H]21 [Trandolapril]
inactive: [1] 0.986 | [2] 0.992 | [3] 1.01 | [4] 0.998

COc1ccc(-c2ccc3cc(C(=O)O)ccc3c2)cc1C12CC3CC(CC(C3)C1)C2 [Adapalene]
inactive: [1] 1.03 | [2] 1 | [3] 0.988 | [4] 1.01

COc1cccc2c1C(=O)c1c(O)c3c(c(O)c1C2=O)C[C@@](O)(C(=O)CO)C[C@@H]3O[C@H]1C[C@H](N)[C@@H](O)[C@H](C)O1 [Epirubicin hydrochloride]
inactive: [1] 1.02 | [2] 0.961 | [3] 1
active: [4] 0.0212

O=C(Cn1c(=O)sc2ccc(Cl)cc21)N1CCN(CCO)CC1 [Tiaramide Hydrochloride]
inactive: [1] 1 | [2] 1.04 | [3] 1.01 | [4] 0.995

Cn1c([N+](=O)[O-])cnc1COC(N)=O [Ronidazole]
active: [1] 0.0102 | [2] 0.00777
inactive: [3] 0.999 | [4] 0.923

CCOC(=O)Nc1ccc(NCc2ccc(F)cc2)nc1N [Flupirtine]
inactive: [1] 1.08 | [2] 1.05 | [3] 1 | [4] 0.979

C=C(NC(=O)C(=C)NC(=O)c1csc(C2=N[C@@H]3c4csc(n4)[C@H]4NC(=O)c5csc(n5)[C@H]([C@](C)(O)[C@@H](C)O)NC(=O)[C@H]5CSC(=N5)/C(=C/C)NC(=O)[C@H]([C@@H](C)O)NC(=O)c5csc(n5)[C@]3(CC2)NC(=O)[C@H](C)NC(=O)C(=C)NC(=O)[C@H](C)NC(=O)[C@H]([C@@H](C)CC)N[C@@H]2C=Cc3c([C@H](C)O)cc(nc3[C@H]2O)C(=O)O[C@@H]4C)n1)C(N)=O [Thiostrepton]
inactive: [3] 1 | [4] 1
active: [1] 0.0151 | [2] 0.0162

Nc1ccc(S(=O)(=O)Nc2ccc(Cl)nn2)cc1 [Sulfachloropyridazine]
inactive: [1] 1.03 | [2] 1.02 | [3] 0.965 | [4] 0.963

CCCCCOC(=O)Nc1nc(=O)n([C@@H]2O[C@H](C)[C@@H](O)[C@H]2O)cc1F [Capecitabine]
inactive: [1] 0.987 | [2] 0.998 | [3] 0.982 | [4] 0.994

CC(=O)N[C@H]1[C@H]([C@H](O)[C@H](O)CO)OC(C(=O)O)=C[C@@H]1NC(=N)N [Zanamivir]
inactive: [1] 1.06 | [2] 1.1 | [3] 1 | [4] 1.02

N[C@@H]1CCCCN(c2c(F)cc3c(=O)c(C(=O)O)cn(C4CC4)c3c2Cl)C1 [Besifloxacin hydrochloride]
active: [1] 0.0164 | [2] 0.0175 | [3] 0.00618 | [4] 0.00833

CC(=O)Nc1ccccc1 [Acetanilide]
inactive: [1] 0.993 | [2] 1 | [3] 0.997 | [4] 1.01

CC1(C)S[C@@H]2[C@H](NC(=O)C(c3ccccc3)S(=O)(=O)O)C(=O)N2[C@H]1C(=O)O (stereo partly drawn) [Sulbenicillin sodium salt]
active: [1] 0.00728 | [2] 0.00538 | [4] 0.00823
inactive: [3] 0.116

N[C@@H](Cc1c[nH]c2ccccc12)C(=O)O [L-Tryptophan]
inactive: [1] 1 | [2] 1.03 | [3] 0.994 | [4] 0.989

CCOC(=O)[C@H](CCc1ccccc1)N[C@@H](C)C(=O)N1C(=O)N(C)C[C@H]1C(=O)O [Imidapril hydrochloride]
inactive: [1] 1.01 | [2] 1 | [3] 1.02 | [4] 1

Nc1nc2[nH]cc(CCc3ccc(C(=O)N[C@@H](CCC(=O)O)C(=O)O)cc3)c2c(=O)[nH]1 [Pemetrexed disodium]
inactive: [1] 1.07 | [2] 1.04 | [3] 1.01 | [4] 0.999

CC(C)(C)CC(C)(C)c1ccc(O)c(Cc2ccc(Cl)cc2Cl)c1 [Clofoctol]
inactive: [1] 0.619 | [2] 0.581 | [3] 0.995 | [4] 1.02

CC(=O)OC(C)OC(=O)C(C)c1ccc(-c2ccccc2)c(F)c1 (stereo not drawn) [Flurbiprofen axetil]
inactive: [1] 1.09 | [2] 1.1 | [3] 1.01 | [4] 0.856

O=C(O)CCNC(=O)c1ccccc1 [Betamipron]
inactive: [1] 1 | [2] 1.04 | [3] 0.998 | [4] 0.807

COc1ccc(CNc2nc(N3CCC[C@H]3CO)ncc2C(=O)NCc2ncccn2)cc1Cl [Avanafil]
inactive: [1] 1 | [2] 1.03 | [3] 1.01 | [4] 0.962

CC(C)OC(=O)CCC/C=C\C[C@@H]1[C@@H](CC[C@@H](O)CCc2ccccc2)[C@H](O)C[C@@H]1O [Latanoprost]
inactive: [1] 0.958 | [2] 0.966 | [3] 1.01 | [4] 0.896

O=C(O)COc1nn(Cc2ccccc2)c2ccccc12 [Bendazac]
inactive: [1] 0.998 | [2] 1.02 | [3] 1 | [4] 0.987

CC(C)c1nc(N(C)S(C)(=O)=O)nc(-c2ccc(F)cc2)c1/C=C/[C@@H](O)C[C@@H](O)CC(=O)O [Rosuvastatin]
inactive: [1] 1.01 | [2] 1.03 | [3] 1.01 | [4] 1.01

CCOC(=O)OC(C)OC1=C(C(=O)Nc2ccccn2)N(C)S(=O)(=O)c2ccccc21 (stereo not drawn) [Ampiroxicam]
inactive: [1] 0.999 | [2] 0.988 | [3] 1 | [4] 0.986

O=C(Cn1cnnn1)N[C@@H]1C(=O)N2C(C(=O)O)=C(CSc3nncs3)CS[C@H]12 [Ceftezole]
active: [1] 0.00781 | [2] 0.00376 | [3] 0.0119 | [4] 0.00306

C/C(=C(\CCOC(=O)c1ccccc1)SS/C(CCOC(=O)c1ccccc1)=C(/C)N(C=O)Cc1cnc(C)nc1N)N(C=O)Cc1cnc(C)nc1N [Bisbentiamine]
inactive: [1] 1.02 | [2] 1.07 | [3] 1.01 | [4] 0.999

Cc1cc(O)c(C(=O)N[C@@H](C(=O)N[C@@H]2C(=O)N3C(C(=O)O)=C(CSc4nnnn4C)CS[C@H]23)c2ccc(O)cc2)cn1 [Cefpiramide]
active: [1] 0.0197 | [2] 0.0147 | [4] 0.0047
inactive: [3] 0.121

O=C1CN2Cc3c(ccc(Cl)c3Cl)N=C2N1 [Anagrelide]
inactive: [1] 1.01 | [2] 0.996 | [3] 0.994 | [4] 0.957

Reference: the supplement of paper PMC12350171
